# Target: ScBbc1
# Assay: SPOT peptide array binding signal intensity (averaged, normalized) (arbitrary units (background-subtracted, floor 0; scale differs between SH3 domains)); higher = stronger binding of the SH3 domain to the peptide
# In short: (§1)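 E. coli BL21(DE3) was used to express GST-fused SH3 domains from four yeast species, which were then purified on glutathione Sepharose. These were incubated at 10 μg/ml in TBS-based blocking buffer overnight at 4°C on cellulose membranes carrying synthetic 15-mer peptides, in which cysteines were replaced by serines. Binding signal is the replicate average of normalized, background-subtracted spot intensity, in arbitrary units that differ between domains.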
row,Binder,SPOT peptide array binding signal intensity
1,GKLKHIPRRPYEIER,55.2

# Target: ScBem1-D1
# Assay: as above
# In short: as §1
row,Binder,SPOT peptide array binding signal intensity
1,GKLKHIPRRPYEIER,6

# Target: ScBzz1-D1
# Assay: as above
# In short: as §1
row,Binder,SPOT peptide array binding signal intensity
1,GKLKHIPRRPYEIER,12

# Target: ScBzz1-D2
# Assay: as above
# In short: as §1
row,Binder,SPOT peptide array binding signal intensity
1,GKLKHIPRRPYEIER,1

# Target: ScCyk3
# Assay: as above
# In short: as §1
row,Binder,SPOT peptide array binding signal intensity
1,GKLKHIPRRPYEIER,17.5

# Target: ScFus1
# Assay: as above
# In short: as §1
row,Binder,SPOT peptide array binding signal intensity
1,GKLKHIPRRPYEIER,≤ 0

# Target: ScHof1
# Assay: as above
# In short: as §1
row,Binder,SPOT peptide array binding signal intensity
1,GKLKHIPRRPYEIER,≤ 0

# Target: ScHse1
# Assay: as above
# In short: as §1
row,Binder,SPOT peptide array binding signal intensity
1,GKLKHIPRRPYEIER,150

# Target: ScLsb1
# Assay: as above
# In short: as §1
row,Binder,SPOT peptide array binding signal intensity
1,GKLKHIPRRPYEIER,12.5

# Target: ScLsb2
# Assay: as above
# In short: as §1
row,Binder,SPOT peptide array binding signal intensity
1,GKLKHIPRRPYEIER,≤ 0

# Target: ScLsb3
# Assay: as above
# In short: as §1
row,Binder,SPOT peptide array binding signal intensity
1,GKLKHIPRRPYEIER,122

# Target: ScLsb4
# Assay: as above
# In short: as §1
row,Binder,SPOT peptide array binding signal intensity
1,GKLKHIPRRPYEIER,5

# Target: ScMyo3
# Assay: as above
# In short: as §1
row,Binder,SPOT peptide array binding signal intensity
1,GKLKHIPRRPYEIER,1.5

# Target: ScMyo5
# Assay: as above
# In short: as §1
row,Binder,SPOT peptide array binding signal intensity
1,GKLKHIPRRPYEIER,0.5

# Target: ScNbp2
# Assay: as above
# In short: as §1
row,Binder,SPOT peptide array binding signal intensity
1,GKLKHIPRRPYEIER,26.5

# Target: ScPex13
# Assay: as above
# In short: as §1
row,Binder,SPOT peptide array binding signal intensity
1,GKLKHIPRRPYEIER,17.5

# Target: ScRvs167
# Assay: as above
# In short: as §1
row,Binder,SPOT peptide array binding signal intensity
1,GKLKHIPRRPYEIER,16.7

# Target: ScSho1
# Assay: as above
# In short: as §1
row,Binder,SPOT peptide array binding signal intensity
1,GKLKHIPRRPYEIER,71.5

# Target: ScSla1-D1-D2
# Assay: as above
# In short: as §1
row,Binder,SPOT peptide array binding signal intensity
1,GKLKHIPRRPYEIER,12

# Target: ScSla1-D3
# Assay: as above
# In short: as §1
row,Binder,SPOT peptide array binding signal intensity
1,GKLKHIPRRPYEIER,0.75

# Target: SpAbp1-D1
# Assay: as above
# In short: as §1
row,Binder,SPOT peptide array binding signal intensity
1,GKLKHIPRRPYEIER,11

# Target: SpBbc1
# Assay: as above
# In short: as §1
row,Binder,SPOT peptide array binding signal intensity
1,GKLKHIPRRPYEIER,1.75

# Target: SpBzz1-D1
# Assay: as above
# In short: as §1
row,Binder,SPOT peptide array binding signal intensity
1,GKLKHIPRRPYEIER,240

# Target: SpBzz1-D2
# Assay: as above
# In short: as §1
row,Binder,SPOT peptide array binding signal intensity
1,GKLKHIPRRPYEIER,≤ 0

# Target: SpCyk3
# Assay: as above
# In short: as §1
row,Binder,SPOT peptide array binding signal intensity
1,GKLKHIPRRPYEIER,2.5

# Target: SpHof1
# Assay: as above
# In short: as §1
row,Binder,SPOT peptide array binding signal intensity
1,GKLKHIPRRPYEIER,8

# Target: SpHof1-2
# Assay: as above
# In short: as §1
row,Binder,SPOT peptide array binding signal intensity
1,GKLKHIPRRPYEIER,1

# Target: SpHof1-3
# Assay: as above
# In short: as §1
row,Binder,SPOT peptide array binding signal intensity
1,GKLKHIPRRPYEIER,44.2

# Target: SpHse1
# Assay: as above
# In short: as §1
row,Binder,SPOT peptide array binding signal intensity
1,GKLKHIPRRPYEIER,21

# Target: SpLsb1
# Assay: as above
# In short: as §1
row,Binder,SPOT peptide array binding signal intensity
1,GKLKHIPRRPYEIER,12

# Target: SpLsb4
# Assay: as above
# In short: as §1
row,Binder,SPOT peptide array binding signal intensity
1,GKLKHIPRRPYEIER,53.5

# Target: SpMyo1
# Assay: as above
# In short: as §1
row,Binder,SPOT peptide array binding signal intensity
1,GKLKHIPRRPYEIER,0.75

# Target: SpNbp2
# Assay: as above
# In short: as §1
row,Binder,SPOT peptide array binding signal intensity
1,GKLKHIPRRPYEIER,≤ 0

# Target: SpPex13
# Assay: as above
# In short: as §1
row,Binder,SPOT peptide array binding signal intensity
1,GKLKHIPRRPYEIER,≤ 0

# Target: SpRvs167
# Assay: as above
# In short: as §1
row,Binder,SPOT peptide array binding signal intensity
1,GKLKHIPRRPYEIER,3.17

# Target: SpSla1-D1-D2
# Assay: as above
# In short: as §1
row,Binder,SPOT peptide array binding signal intensity
1,GKLKHIPRRPYEIER,≤ 0

# Target: SpSla1-D3
# Assay: as above
# In short: as §1
row,Binder,SPOT peptide array binding signal intensity
1,GKLKHIPRRPYEIER,≤ 0
